The values that follow come from PubChem BioAssay AID1851 (National Center for Advancing Translational Sciences (NCATS), 2009).

The campaign covered roughly 16,000 compounds. About 4,000 (25%) were called active. Roughly 26% stayed inconclusive and do not appear here. Not all results are given here. Values without a mark were called inactive. Calls follow the shape of the dose curve; as a rule, active = well fitted curve in the direction sought with a large enough effect; inconclusive = small, poorly fitted or top-dose-only effect, or effect the other way; inactive = no such curve, though single readings can be large or run the other way.
% is scaled to controls: 0 for no effect and ±100 for the full control effect.

Chain of Cytochrome P450 2C9 (Homo sapiens) (P11712 whole entry, looked up): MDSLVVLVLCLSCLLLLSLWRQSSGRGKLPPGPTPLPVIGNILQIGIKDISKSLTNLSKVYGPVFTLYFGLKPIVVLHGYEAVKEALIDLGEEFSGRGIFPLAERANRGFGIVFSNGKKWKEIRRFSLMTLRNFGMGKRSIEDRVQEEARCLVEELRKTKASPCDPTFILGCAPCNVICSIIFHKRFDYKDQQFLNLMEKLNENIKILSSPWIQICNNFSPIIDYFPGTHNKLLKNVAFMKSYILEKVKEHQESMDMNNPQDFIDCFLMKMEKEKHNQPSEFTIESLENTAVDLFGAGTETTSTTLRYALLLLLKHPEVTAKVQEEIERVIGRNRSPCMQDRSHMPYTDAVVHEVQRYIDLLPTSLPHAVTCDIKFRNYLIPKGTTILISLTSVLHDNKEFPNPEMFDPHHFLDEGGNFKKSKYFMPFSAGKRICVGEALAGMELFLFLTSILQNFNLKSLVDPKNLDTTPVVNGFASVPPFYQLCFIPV

The test addresses Cytochrome P450 2C9 (Homo sapiens) (UniProt P11712). Put plainly: Cytochrome panel assay with activity outcomes. The following applies: recombinant CYP, pro-luciferin dealkylation, luminescence, p450-cyp2c9; series mostly up to 57.1 µM.
Consider `O=C(O)CNc1ccc(C(=O)O)cc1`, for which the activity, negative = inhibition is 3.72% [at 11.4 µM].

As for `CCOC(=O)C1=NNC2(c3ccc(Cl)cc3)C(=O)N(c3cc(C)cc(C)c3)C(=O)C12` (stereo not drawn), the AC50 (as a rule, the midpoint of the concentration-response curve, whichever way the signal moves) was 3.55 µM (active).

On to `CN(C)Cc1ccccc1-c1nc(N2CCOCC2)c2ccccc2n1`, for which the activity, negative = inhibition was 5.66% [at 2.29 µM]. `OC(CCCN1CCCCC1)(c1ccccc1)c1ccccc1`: the AC50 result was “inactive”.

Turning to `O=C(/C=C\c1ccccc1)c1ccccc1O`, the activity, negative = inhibition is -9.15% [at 11.4 µM]. Consider `CC(C)=CCC/C(C)=C/CO/N=C1/C[C@@H](O)[C@@H](O)[C@@H]2[C@@H]3C(=O)N(C(C)(C)C)C(=O)[C@H]3CC[C@@H]12`, for which the activity, negative = inhibition was -9.91% [at 11.4 µM]. Turning to `FC(F)(F)c1cc(-c2ccco2)nc(NCc2cccs2)n1`, the half-maximal activity concentration (AC50) was 3.55 µM (active).

As to `O=C(CSCc1cccc(Br)c1)N/N=C/c1ccc2c(c1)OCO2`, the concentration at half-maximal activity (AC50) was 10 µM (active). For the compound `CCNc1ncc2nc(CCc3ccccc3)c(=O)n(C)c2n1`, the AC50 is 12.6 µM (active).

Turning to `COc1ccccc1CCn1c(=O)c(-c2cccc(Cl)c2)nc2cncnc21`, the concentration at half-maximal activity (AC50) was 1 µM (active). For `C=C[C@]1(C)C[C@H](OC(=O)CO)[C@]2(C)C3C(=O)CC[C@]3(CC[C@H]2C)[C@H](C)[C@H]1O` (stereo partly drawn), the activity, negative = inhibition is 4.64% [at 11.4 µM]. Regarding `Cc1ccccc1NC(=O)CN1CCC(n2nnc3ccccc32)CC1`, the AC50 entry is “inactive”. Same read-out and setting: as for `Cc1ccccc1Cn1c(Cc2ccccc2)nc2ccccc21`, the figure is 5.01 µM (active). Still for that read-out and setting: the value for `C/C(=N\NC(=O)c1cccc(Br)c1)c1ccc(Br)cc1` was “inactive”. For `CC(C)=CCC/C(C)=C/CO/N=C1/C[C@@H](O)[C@@H](O)[C@@H]2[C@@H]3C(=O)N(Cc4ccc5c(c4)OCO5)C(=O)[C@H]3CC[C@H]12`, the activity, negative = inhibition is -26.4% [at 11.4 µM].

As to `O=C(NCCCn1ccnc1)Nc1ccc(Cl)cc1`, the AC50 is 0.316 µM (active).

As to `COC(=O)C1=C(C)[C@@H](O)[C@@H](C)[C@H](c2c(OC)c(OC)c(C)c(OC)c2OC)O1`, the activity, negative = inhibition was -3.08% [at 11.4 µM].

For `O=C(NCCN1CCN(Cc2ccccc2)CC1)C1c2ccccc2C(=O)N2CCc3ccccc3C12` (stereo not drawn), the AC50 result is “inactive”.

For `Cc1noc(C)c1C(=O)N1CCC2(CCCN(c3ccccc3)C2)CC1`, the AC50 result was “inactive”. With `Cn1c(-c2ccccc2)cnc1N`, the AC50 result was “inactive”. Still for that read-out and setting: as for `O=C(Nc1ccn(Cc2ccccc2F)n1)c1ccc(COc2cc(Cl)ccc2Cl)o1`, the figure is 0.447 µM (active). With `O=C(CC(c1ccccc1)c1ccccc1)NCC1CCCO1` (stereo not drawn), the half-maximal activity concentration (AC50) was 20 µM (active). Regarding `NNC(=O)c1nn(-c2ccc(Cl)cc2)ccc1=O`, the AC50 result is “inactive”. In the case of `Nc1nc(Br)c2c(F)cccc2c1-c1ccc(F)cc1`, the AC50 was 2.51 µM (active).

As for `NCCCCNS(=O)(=O)c1ccc2c(Cl)cccc2c1`, the concentration at half-maximal activity (AC50) is 2 µM (active). For the compound `COc1ccc2c(c1)N(C[C@@H](C)CN(C)C)c1ccccc1S2`, the AC50 entry is “inactive”.

In the case of `COCCn1c(=O)c(-c2cc(F)cc(F)c2)nc2cnc(N3CCOCC3)nc21`, the AC50 result is “inactive”. As for `CCOC(=O)N1CCN(c2c(-c3ccccc3)c3cc(Cl)ccc3[nH]c2=O)CC1`, the AC50 is 1.26 µM (active). As to `CN(C)c1ncc2nc(-c3ccc(Cl)cc3)c(=O)n(C)c2n1`, the AC50 entry was “inactive”. `COc1ccc2[nH]c(=O)c(CN(CCO)C(=O)c3cccs3)cc2c1`: the AC50 entry is “inactive”. With `CCOc1cc(/C=C2/C(=O)N(c3ccccc3)N=C2C)ccc1OC(=O)c1ccco1`, the AC50 is 0.631 µM (active). Still for that read-out and setting: the value for `O=C(CCN1C(=O)S/C(=C\c2ccccc2)C1=O)Nc1ccc(S(=O)(=O)Nc2nccs2)cc1` was 1.58 µM (active). With `CCC/C=C(\CCC)C(NS(=O)(=O)c1ccc(Cl)cc1)c1ccc(C(=O)OC)cc1` (stereo not drawn), the AC50 was 3.16 µM (active).

Turning to `CN(CCCNC(=O)C1CCC(=O)N1Cc1ccccc1Cl)c1ccccc1` (stereo not drawn), the AC50 entry is “inactive”. As for `COCCSc1nnc(NC(=O)C(C)(C)C)s1`, the AC50 result is “inactive”.

With `CCOC(=O)/C(C#N)=C1/SC(CC)C(=O)N1c1ccc(Br)cc1` (stereo not drawn), the concentration at half-maximal activity (AC50) was 12.6 µM (active). `Cc1ccc2nc(CC(=O)c3ccc4ccccc4c3)c(=O)[nH]c2c1`: the activity, negative = inhibition was -7.8% [at 11.4 µM]. Regarding `CCOc1ccc(NC(=O)c2ccc(Br)o2)c([N+](=O)[O-])c1`, the AC50 result was “inactive”. `O=C(O)[C@H]1CCCNC1`: the AC50 result is “inactive”. For `CC(=O)Nc1ccc(S(=O)(=O)N=S(C)C)cc1`, the AC50 result is “inactive”.

In the case of `CCN1C(=O)C(CC(=O)Nc2ccc(Br)cc2)N(CCCc2ccccc2)C1=S` (stereo not drawn), the AC50 is 0.708 µM (active). `CC(C)C(CCNC(=O)CC(Cc1ccccc1)c1ccco1)c1ccco1` (stereo not drawn): the AC50 was 2.82 µM (active). As to `CCOc1ncnc2c1oc1nc(CC(C)C)c3c(c12)CC(C)(C)OC3`, the half-maximal activity concentration (AC50) is 20 µM (active). The same measure, in the same setting: the value for `Cn1cccc1C(=O)N1CCC[C@@]2(CCN(c3ccccn3)C2)C1` was “inactive”; that for `COCCn1c(=O)c(-c2cn(C)c3ccccc23)nc2cnc(Oc3ccc(OC)cc3)nc21` was “inactive”; that for `Cn1c(CCNC(=O)c2ccccc2Cl)n[nH]c1=S` was “inactive”. Take `CCNc1ncc2nc(-c3ccc(Cl)cc3)c(=O)n(Cc3cccc(OC)c3)c2n1`: the AC50 result was “inactive”.

As to `CCC(c1nnnn1CCOC)N1CCN(C(=O)c2ccco2)CC1` (stereo not drawn), the AC50 entry was “inactive”. As to `COc1ccccc1CCn1c(=O)c(-c2ccc(F)c(F)c2)nc2cncnc21`, the AC50 was 6.31 µM (active). `COc1cccc(Cn2c(=O)c(-c3cccs3)nc3cncnc32)c1`: the AC50 was 2.51 µM (active).

Consider `CCNc1ncc2nc(CCc3ccccc3)c(=O)n(CCC#N)c2n1`, for which the concentration at half-maximal activity (AC50) is 6.31 µM (active). In the case of `O=c1c(-c2ccccc2)nc2cnc(N3CCNCC3)nc2n1Cc1ccc(F)cc1`, the AC50 is 10 µM (active).

With `CC(C)(C)NC(=O)CSc1nnc(Cc2ccc3c(c2)OCO3)n1C1CCCCC1`, the AC50 result was “inactive”. On to `Cc1ccc(-n2c(C)nnc2SCC(=O)N2CCc3ccccc3C2)cc1C`, for which the AC50 result is “inactive”. Consider `O=S(=O)(c1ccccc1)N1CCC2(CCCN(c3ncccn3)C2)CC1`, for which the AC50 is 1 µM (active). With `CC(=O)[C@@H](C)CCO[C@@]1(C)OCC[C@@H]1C`, the activity, negative = inhibition is -15.7% [at 11.4 µM]. Regarding `Cc1cc(C)n(CC(=O)N/N=C/c2ccco2)n1`, the AC50 result was “inactive”. Take `Cc1cc(Cl)ccc1OC(C)C(=O)Nc1ccc(S(=O)(=O)Nc2cnc3ccccc3n2)cc1` (stereo not drawn): the concentration at half-maximal activity (AC50) is 0.631 µM (active). Regarding `Cc1ccc(OC[C@H](O)[C@H](C)NC(C)C)c2c1CCC2`, the AC50 result was “inactive”. Consider `CN(C)C(=N)N=C(N)N`, for which the AC50 result was “inactive”. In the case of `CCCCOC(=O)NS(=O)(=O)c1sc(CC(C)C)cc1-c1ccc(Cn2c(CC)nc3c(C)cc(C)nc32)cc1`, the AC50 was 12.6 µM (active).

Turning to `NC(=O)C[C@H](N)C(N)=O`, the activity, negative = inhibition is -1.03% [at 11.4 µM]. In the case of `CC(C)=CCC/C(C)=C/CO/N=C1/C[C@@H](O)[C@@H](O)[C@@H]2[C@H]3C(=O)N(c4ccc(F)cc4F)C(=O)[C@@H]3CC[C@@H]12`, the activity, negative = inhibition was -4.09% [at 11.4 µM]. Take `O=C(c1ccncc1)N1CCC2(CCN(Cc3ccccc3)CC2)CC1`: the AC50 entry was “inactive”. As for `C1CCC(C(C[C@@H]2CCCCN2)C2CCCCC2)CC1`, the AC50 result is “inactive”. On the same count and under the same terms, the value for `COc1cccc(Cn2c(=O)cnc3cncnc32)c1` was 31.6 µM (active); that for `CC(C)C(=O)Nc1ccc(Sc2ccc(F)cc2)cc1` was 14.1 µM (active); that for `CCOC(=O)N1CCN(c2nc(-c3ccco3)cc(C(F)(F)F)n2)CC1` was 1.12 µM (active). Consider `CCOC(=O)C1=C(c2ccccc2)N=c2s/c(=C\c3cccc(O)c3)c(=O)n2C1c1cccs1` (stereo not drawn), for which the AC50 entry was “inactive”. `Cn1ncc2c(NCCc3ccccc3)nc(Cl)nc21`: the activity, negative = inhibition is -22.7% [at 11.4 µM]. For the compound `Cc1noc(C)c1-c1ccc2ncnc(NCCN3CCOCC3)c2c1`, the activity, negative = inhibition was -1.53% [at 2.29 µM].

In the case of `CC(/C=C/c1ccco1)=N/NC(=O)c1ccccc1Cl`, the AC50 entry is “inactive”. For the compound `c1ccc2c(CC3NCCN3)cccc2c1`, the activity, negative = inhibition was -9.35% [at 11.4 µM]. For the compound `COC(=O)C1CSC(C(=O)OC)N1C(=O)Nc1ccccc1` (stereo not drawn), the AC50 result is “inactive”.

Take `CC[C@H](NC(C)C)[C@H](O)c1ccc(O)c(O)c1`: the AC50 result was “inactive”. In the case of `COC(=O)Cn1nc(-c2ccccc2)n(-c2ccccc2)c1=S`, the AC50 entry was “inactive”.

Regarding `COc1ccc2[nH]c(-c3ccccc3)c(CCNC(C)=O)c2c1`, the concentration at half-maximal activity (AC50) is 15.8 µM (active). For the compound `COc1ccc(CNc2cc(-c3ccoc3)ncn2)c(OC)c1`, the activity, negative = inhibition is 3.4% [at 2.29 µM]. For `CCOc1ccc(OCC)c(-c2c(=O)n(OCc3ccc(C(C)(C)C)cc3)c3ccccc3[n+]2[O-])c1`, the AC50 is 6.31 µM (active). For the compound `Cn1c(=O)c(-c2ccc(Cl)cc2)nc2cncnc21`, the AC50 entry is “inactive”.

On to `Cc1ccc(NC(=O)c2ccccc2C(=O)O)cc1C`, for which the activity, negative = inhibition is -16.6% [at 11.4 µM]. Still for that read-out and setting: as for `COCCNc1nc(-c2ccccc2OC)nc2ccccc12`, the figure is 5.14% [at 2.29 µM]. With `O=C1NCC2=C1C(c1ccc(Br)cc1)Nc1ccccc1N2` (stereo not drawn), the half-maximal activity concentration (AC50) was 8.91 µM (active). Same read-out and setting: the value for `COCC(C)NCc1cccc(C)c1` (stereo not drawn) was “inactive”.

With `CCCCOc1ccc(S(=O)(=O)Nc2cccnc2)cc1`, the concentration at half-maximal activity (AC50) was 1.26 µM (active). As for `O=c1cnc2cnc(OCc3ccccc3)nc2n1Cc1ccc(F)cc1`, the AC50 result is “inactive”. Take `Cc1cccc(N/C(=N\S(=O)(=O)c2ccccc2)C(F)(F)F)c1`: the AC50 is 2.51 µM (active). Turning to `Cc1cc(=O)oc(C)c1C(=O)N1CCCCC1`, the AC50 entry was “inactive”. In the case of `N=C(N)SCCCN`, the activity, negative = inhibition was 7.79% [at 11.4 µM]. On to `O=C(O)C1=CC(=C(c2ccc(O)c(C(=O)O)c2)c2ccc(O)c(C(=O)O)c2)C=CC1=O`, for which the concentration at half-maximal activity (AC50) was 15.8 µM (active). On the same count and under the same terms, as for `COC(=O)c1ccc(C2C(Oc3ccccc3)C(=O)N2CCc2ccc(OC)c(OC)c2)cc1` (stereo not drawn), the entry is “inactive”; as for `O=C(COc1ccc2ccccc2c1)Nc1ccc(Cc2ccncc2)cc1`, 0.316 µM (active).

On to `CCCCn1c(=N)n(CC(=O)c2ccco2)c2ccccc21`, for which the AC50 entry was “inactive”. For `O=C1CC(c2ccc3c(c2)OCO3)CN1` (stereo not drawn), the AC50 result is “inactive”. Regarding `CN1CCN(c2cc(-c3ccc(N(C)C)cc3)ncn2)CC1`, the activity, negative = inhibition was 14.3% [at 2.29 µM]. For the compound `O=c1cnc2cnc(Oc3ccccc3)nc2n1C1CC1`, the AC50 entry was “inactive”. On the same count and under the same terms, as for `Cc1cc2ccccn2c1C(=O)c1ccc(Cl)cc1`, the figure is 11.2 µM (active). Take `Cc1ccccc1CN1C2=NCCN2C(=O)C2=C1CCN(Cc1ccccc1)C2`: the activity, negative = inhibition is -1.36% [at 11.4 µM].
